Consider nine compounds from PubChem BioAssay (NCI).

Among the test systems are DU-145 prostate; K-562 leukemia; MALME-3M melanoma; MDA-MB-231 breast; RXF 393 renal; SF-268 CNS; SF-539 CNS; UACC-257 melanoma; M14 melanoma; HCT-15 colon; HT29 colon; SNB-75 CNS; SNB-19 CNS; U251 CNS; PC-3 prostate; SK-MEL-5 melanoma; UACC-62 melanoma; LOX IMVI melanoma; SK-MEL-28 melanoma.
Common to all, as to experiment: NCI-60 one-dose screen, 48 h (100 = growth as untreated, 0 = no growth, -100 = all killed)
What all share (conditions): 10 µM unless noted

Structures are written as SMILES. This is part of a sample that, as a whole, favours compounds with a hit. Of some 83,000 tested, about 20% had one in any assay.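 The endpoint reported here, percent growth, reads 100 for growth as untreated, 0 for no net growth and -100 for all cells dead.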 Unmarked numbers belong to inactive results. Activity calls are given as the source filed them. Rule for the calls: active = growth percent below 10; inactive = the rest.

For the compound `CC(COC(=O)c1ccccc1)N1CC2CCC(C1)O2` (stereo unspecified), the growth with DU-145 prostate is 107%; with K-562 leukemia, 97.3%; in the test with MALME-3M melanoma, 104%; in the test with MDA-MB-231 breast it was 107%; in the test on RXF 393 renal, 106%; with SF-268 CNS, 106%. The growth with SF-539 CNS is 100%; in the test with UACC-257 melanoma, 92.7%; in the test with M14 melanoma, 99.3%; with HCT-15 colon it was 99.7%; in the test with HT29 colon, 107%; in the test on SNB-75 CNS, 93.7%. The growth with SNB-19 CNS is 102%; in the test on U251 CNS it was 98.7%; with PC-3 prostate it was 91.6%; with SK-MEL-5 melanoma it was 101%; in the test on UACC-62 melanoma it was 100%; in the test with LOX IMVI melanoma, 98%. Besides, the growth with SK-MEL-28 melanoma was 104%.
For the compound `O=C(O)C1[S][Sb]([CH](C(=O)O)[CH](C(=O)O)[Sb]2[S]C(C(=O)O)C(C(=O)O)[S]2)[S]C1C(=O)O` (stereo unspecified), the growth in the test with DU-145 prostate is 97.1%; in the test on K-562 leukemia, 76%; in the test on MALME-3M melanoma, 31.3%; with MDA-MB-231 breast, 88.2%; with RXF 393 renal, 103%; in the test on SF-268 CNS, 104%. Besides, the growth in the test on SF-539 CNS was 76.3%; in the test with UACC-257 melanoma, 89.3%; in the test with M14 melanoma, 74.5%; with HCT-15 colon it was 87.6%; in the test on HT29 colon it was 80.8%; in the test on SNB-19 CNS, 92.9%. Also, the growth was 73.1% in the test with U251 CNS; 83.4% in the test on PC-3 prostate; 3.78% (active) with SK-MEL-5 melanoma; 89.2% in the test on UACC-62 melanoma; 8.37% (active) in the test on LOX IMVI melanoma; 61.1% with SK-MEL-28 melanoma.
On to `Clc1ccc2c(c1)-c1ccccc1C1=NCCN12`, for which the growth in the test on DU-145 prostate is 30.8%; with K-562 leukemia, 9.07% (active); with MALME-3M melanoma, 11.5%; with MDA-MB-231 breast it was 45.6%; in the test with RXF 393 renal it was 2.19% (active); in the test on SF-268 CNS, 41.1%. The growth was 33.8% in the test with SF-539 CNS; 14.2% with UACC-257 melanoma; 37.8% in the test with M14 melanoma; 20% with HCT-15 colon; 4.08% (active) with HT29 colon; 49.5% in the test on SNB-75 CNS. The growth was 25% in the test with U251 CNS; 28.5% with PC-3 prostate; 19.9% in the test with SK-MEL-5 melanoma; 30.3% with UACC-62 melanoma; 11.7% in the test with LOX IMVI melanoma; 43.2% with SK-MEL-28 melanoma.
Take `O=C(CN1CCN(c2ccccc2)CC1)N1CCN(c2nnc(-c3ccc(Cl)cc3)c(-c3ccc(Cl)cc3)n2)CC1`: the growth is 76% with DU-145 prostate; 22.4% with K-562 leukemia; 126% in the test on MALME-3M melanoma; 76.4% with MDA-MB-231 breast; 49.9% in the test with RXF 393 renal; 65.2% with SF-268 CNS. For the same compound, the growth is 60.2% in the test on SF-539 CNS; 61.6% in the test with UACC-257 melanoma; 69.5% with M14 melanoma; 45.4% in the test with HCT-15 colon; 32.3% in the test with HT29 colon; 66.8% with SNB-75 CNS. The growth in the test on U251 CNS is 60.4%; with PC-3 prostate, 26.6%; in the test with SK-MEL-5 melanoma, 44.2%; in the test on UACC-62 melanoma, 63.1%; in the test with LOX IMVI melanoma it was 64.6%; in the test with SK-MEL-28 melanoma, 81.9%.
As for `CCOC(=O)Nc1ccc2nc(-c3cscn3)[nH]c2c1`, the growth in the test with DU-145 prostate is 72.9%; with K-562 leukemia, 19.1%; in the test with MALME-3M melanoma, 22%; in the test with MDA-MB-231 breast, 59.9%; in the test on RXF 393 renal it was 39.2%; in the test with SF-268 CNS, 66.5%. The growth was 62.9% in the test on SF-539 CNS; 66.6% with UACC-257 melanoma; 37.8% in the test with HCT-15 colon; 14.8% with HT29 colon; 33.1% in the test on SNB-75 CNS; 35% in the test on U251 CNS. Besides, the growth in the test on PC-3 prostate was 82.2%; in the test on SK-MEL-5 melanoma it was 31.9%; in the test on UACC-62 melanoma, 45.4%; with LOX IMVI melanoma, 46.6%; in the test on SK-MEL-28 melanoma it was 53.4%.
In the case of `Nc1nc(N)c2cc(CNc3ccc(Cl)c(Cl)c3)ccc2n1`, the growth with DU-145 prostate is 44.6%; in the test with K-562 leukemia, -72.3% (active); with MALME-3M melanoma it was 47.1%; with MDA-MB-231 breast it was -23.9% (active); in the test on RXF 393 renal, 26.5%; with SF-268 CNS, 35%. Moreover, the growth is 23.7% with SF-539 CNS; 32.4% in the test with UACC-257 melanoma; -69.7% (active) in the test with M14 melanoma; 9.76% (active) in the test with HCT-15 colon; -75.2% (active) with HT29 colon; 31.5% with SNB-19 CNS. In addition, the growth in the test on U251 CNS was -78.1% (active); in the test on PC-3 prostate it was 22.5%; in the test with SK-MEL-5 melanoma it was 15.4%; in the test with UACC-62 melanoma, 21%; in the test with LOX IMVI melanoma, -54.8% (active); in the test with SK-MEL-28 melanoma, 60.1%.
In the case of `C=CCn1c(C)nc2cc(Nc3nc(Nc4ccc5nc(C)n(CC=C)c5c4)nc4ccccc34)ccc21`, the growth with DU-145 prostate was 115%; with K-562 leukemia, 102%; in the test on MALME-3M melanoma, 94.5%; in the test with MDA-MB-231 breast it was 90%; in the test with RXF 393 renal it was 124%; in the test on SF-268 CNS it was 113%. Moreover, the growth in the test on SF-539 CNS was 98.6%; in the test with UACC-257 melanoma, 102%; in the test with M14 melanoma, 109%; with HCT-15 colon, 107%; in the test on HT29 colon, 103%; in the test on SNB-19 CNS, 100%. Also, the growth with U251 CNS is 94.4%; in the test with PC-3 prostate, 95.8%; in the test on SK-MEL-5 melanoma, 99.7%; in the test on UACC-62 melanoma, 95.8%; in the test on LOX IMVI melanoma it was 93.3%; with SK-MEL-28 melanoma it was 106%.
For `Cc1ccc(N=CNN=C(N)N)cc1`, the growth in the test on DU-145 prostate was 113%; in the test with K-562 leukemia, 87.8%; in the test with MALME-3M melanoma, 114%; with MDA-MB-231 breast, 118%; with RXF 393 renal, 110%; in the test with SF-268 CNS, 105%. Besides, the growth with SF-539 CNS is 94.8%; in the test on UACC-257 melanoma it was 97.4%; in the test with M14 melanoma, 103%; in the test with HCT-15 colon, 100%; with HT29 colon it was 105%; in the test on SNB-75 CNS, 96.8%. For the same compound, the growth is 97.2% in the test with U251 CNS; 107% with PC-3 prostate; 89.8% in the test with UACC-62 melanoma; 113% in the test on LOX IMVI melanoma; 106% in the test on SK-MEL-28 melanoma.
`Nc1c(C(=O)Nc2cccc(Cl)c2)sc2ncc(Br)cc12`: the growth in the test on DU-145 prostate was 59.6%; in the test on K-562 leukemia, 82.9%; in the test with MALME-3M melanoma, 66.9%; in the test on MDA-MB-231 breast, 73.5%; in the test with RXF 393 renal, 86.4%; in the test with SF-268 CNS it was 64.1%. In addition, the growth in the test on SF-539 CNS is 61.5%; in the test with UACC-257 melanoma, 96%; with HCT-15 colon, 82.5%; with HT29 colon, 66.4%; with SNB-75 CNS, 56%; with SNB-19 CNS, 107%. For the same compound, the growth in the test on U251 CNS was 10.8%; in the test on PC-3 prostate, 80.1%; in the test on SK-MEL-5 melanoma, 95.6%; in the test with UACC-62 melanoma it was 99.5%; in the test with LOX IMVI melanoma, 39.9%; in the test with SK-MEL-28 melanoma, 89.2%.
